Source: PubChem (Sanford-Burnham Center for Chemical Genomics)
Sampled rows, rich in hits. Any-hit rate of the full collection: about 28%.
CYP2C9 activ – increases human cytochrome P450 2C9 activity. P11712. recombinant CYP2C9, luciferin-H conversion, luminescence; hits give high values; factor 1 = untreated enzyme, 0 = blocked. activation factor at 5 µM. 96,000 tested, 1.4% active. AID 1024;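 active = activation factor of 2 or more for CYP2C9 at a 5 µM dose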
CYP2C19 act – increases human CYP2C19 enzyme activity | P33261 | recombinant CYP2C19, luciferin-H EGE luminescence; hits give high values; 0 = fully inhibited enzyme, 1 = untreated enzyme | activation factor at 5 µM | 96,000 tested, under 10 active;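 active = activation factor of at least 2 at 5 µM in the primary screen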
Mac1 fbg inh – blocks human CD11b/CD18 adhesion to fibrinogen; inhibition, % at 10 µM; 93,000 tested, 0.54% active; K562 CD11b/CD18 adhesion to fibrinogen, ATPlite luminescence; Mn2+ added to activate the integrin;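 active = primary inhibition of 50% or more at 10 µM, then 40% or more on retest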
Target sequence (P05107 whole entry, looked up, other chains not shown): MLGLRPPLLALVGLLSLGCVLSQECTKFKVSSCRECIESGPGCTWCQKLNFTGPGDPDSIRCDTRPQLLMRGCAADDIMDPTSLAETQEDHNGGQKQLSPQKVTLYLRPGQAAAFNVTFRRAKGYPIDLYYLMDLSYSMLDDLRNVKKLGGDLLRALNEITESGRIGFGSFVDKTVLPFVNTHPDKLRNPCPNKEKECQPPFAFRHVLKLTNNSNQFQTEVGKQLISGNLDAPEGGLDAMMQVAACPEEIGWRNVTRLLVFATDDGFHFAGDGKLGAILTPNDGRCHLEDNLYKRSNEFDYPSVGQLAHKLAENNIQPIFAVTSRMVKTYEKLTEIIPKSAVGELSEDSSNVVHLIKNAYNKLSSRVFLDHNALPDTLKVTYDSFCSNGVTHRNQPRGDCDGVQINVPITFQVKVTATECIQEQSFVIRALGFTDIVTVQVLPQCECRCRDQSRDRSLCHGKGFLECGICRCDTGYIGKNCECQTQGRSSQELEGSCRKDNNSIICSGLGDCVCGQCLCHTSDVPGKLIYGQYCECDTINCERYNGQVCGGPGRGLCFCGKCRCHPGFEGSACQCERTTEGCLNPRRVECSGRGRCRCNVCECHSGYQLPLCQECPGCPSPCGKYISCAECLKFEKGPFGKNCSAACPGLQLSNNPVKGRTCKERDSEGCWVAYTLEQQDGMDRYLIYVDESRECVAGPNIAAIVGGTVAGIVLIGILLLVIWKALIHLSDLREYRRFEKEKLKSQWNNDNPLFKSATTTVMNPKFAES
CYP2C9 inhib – blocks human cytochrome P450 2C9. inhibition, % at 5 µM. CYP2C9 Supersomes, luciferin-H conversion, luminescence. AID 777. 96,000 tested, 20% active. P11712;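 active = blocking of liver enzyme CYP2C9 beyond about 50% at 5 µM, limit read from the data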
CD11b adhes enh – enhancers of human CD11b/CD18 binding to fibrinogen; P05107+P11215; K562 CD11b/CD18 adhesion to fibrinogen, ATPlite luminescence; activation, % at 10 µM; 93,000 tested, 0.07% active; AID 1499;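 active = 10 µM primary screen giving 50% or more activity, confirmed by 40% or more on retest at that dose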
CYP2C19 inh – blocks human cytochrome P450 2C19 | P33261 | CYP2C19 Supersomes, luciferin-H EGE luminescence, 30 min | inhibition, % at 5 µM | 96,000 tested, 21% active | AID 778;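 active = CYP2C19 inhibition above a set limit at 5 µM in the primary screen, cut at about 50% in these data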
Each line names hits and unclear results; the compound was inactive in the other large screens.

CCOc1ccc(NC(N)=O)cc1OCC	none
Nc1ccc(Nc2nc(-c3ccncc3)cs2)cc1	CYP2C9 inhib 62.5, CYP2C19 inh 61.2
COc1ccc(CCN(C(=O)c2ccccc2)C2=CC3CCC(C2)N3C)cc1OC (centres undefined)	none
O=C(C1CN(S(=O)(=O)c2ccccc2)CCN1S(=O)(=O)c1ccccc1)N1CCCCCC1 (centres undefined)	none
O=C(COc1ccccc1)Nc1ccccc1C(=O)NCc1ccco1	CYP2C9 inhib 64, CYP2C19 inh 58
C=CCn1c(SCC(=O)NCCOC)nnc1-c1cc2c(s1)CCC(CC)C2 (centres undefined)	none (no result: CYP2C9 activ, CYP2C19 act, CYP2C9 inhib, CYP2C19 inh)
COc1cc(C(=O)NCc2ccc(C)cc2)ccc1OCc1c(C)noc1C	none
Cc1ccc(C(=O)Nn2cnc3scc(-c4cccs4)c3c2=O)c(O)c1	none
O=C1Nc2ccc(S(=O)(=O)N3CCCC3)c3cccc1c23	CYP2C19 inh 83
CCOC(=O)c1sc(NS(=O)(=O)c2ccc(NC(C)=O)cc2)nc1C	none
COc1cc(NC(C(=O)Nc2cccc(C(C)=O)c2)c2ccccc2)cc(OC)c1OC (centres undefined)	none (no result: CYP2C9 activ, CYP2C19 act, CYP2C9 inhib, CYP2C19 inh)
Cc1ccc2[nH]c(SCC(=O)N3CCOCC3)nc2c1C	CYP2C19 inh 81
CCCCC(=O)Nc1cccc2c1C(=O)N(c1ccccc1)C2=O	CYP2C9 inhib 67, CYP2C19 inh 51
CC1=C(C)CS(=O)N(S(=O)(=O)c2ccccc2)C1 (centres undefined)	none
Cc1ccc(NC(=O)C2CCCN(S(=O)(=O)c3cccs3)C2)cc1 (centres undefined)	none
CCCCn1c(SCC(=O)Nc2cccc(C)n2)nnc1-c1ccco1	CYP2C9 inhib 96, CYP2C19 inh 87
CC(C)C(=O)Nc1cccc(C(=O)OCC(=O)c2ccc(Cl)cc2Cl)c1	CYP2C9 activ 2.6
Cc1ccc(CC(=O)Nc2nc3ccccc3s2)cc1	none (no result: Mac1 fbg inh, CD11b adhes enh)
Cc1nnc(SCC(=O)Nc2ccccc2)n1CCc1ccccc1	none
CC1CC(C)CN(C(=O)c2ccccc2Nc2ccc(SC(F)F)cc2)C1 (centres undefined)	CYP2C9 inhib 76, CYP2C19 inh 81 (no result: Mac1 fbg inh, CD11b adhes enh)
CC(=O)N(c1ccc(N(C(C)=O)S(=O)(=O)c2cccs2)cc1)S(=O)(=O)c1cccs1	CYP2C9 inhib 73.2
CN(C)c1ccc(/C=C/c2cc[n+]([O-])cc2)cc1	CYP2C9 inhib 54, CYP2C19 inh 92
S=c1nc(-c2ccccc2)n(CCCn2ccnc2)c2c1CCCC2	none
CCc1cccc(CC)c1NC(=O)C1SC(=Nc2ccccc2C)C(c2nc3ccccc3s2)=C1N (centres undefined)	none
CCc1cccc(C)c1NC(=O)CSc1nc2ccccc2n1CC(=O)N(C)C	CYP2C19 inh 53.7
O=C(N/C=N/OCc1cccc(C(F)(F)F)c1)N1OC[C@@H]2COc3ccc4ccccc4c3[C@@H]21	none
Nc1c(Nc2ccccc2)c2ccccc2oc1=O	CYP2C9 inhib 80, CYP2C19 inh 95
CCOC(=O)C(CC)n1nc(C)n2c(cc3occc32)c1=O (centres undefined)	CYP2C9 inhib 71
Cn1c(=O)c2c(-c3cccc(F)c3)c3c(nc2n(C)c1=O)-c1ccccc1C3O (centres undefined)	none (no result: Mac1 fbg inh, CD11b adhes enh)
Cc1cc(C)c(C#N)c(=N)o1	none
Cc1cc(-c2nnc3sc(C4CCCCC4)nn23)n[nH]1	CYP2C19 inh 73
O=C1Nc2ccccc2C12OCCS2 (centres undefined)	none
CCOC(=O)CCCNC(=O)CN1C(=O)NC2(CCCCCC2)C1=O	none
CCOc1cccc(-c2nnc3sc(-c4cc(OC)c(OC)cc4OC)nn23)c1	none
CCOC(=O)Nc1ccc([N+](=O)[O-])cc1C	none (no result: CYP2C9 activ, CYP2C19 act, CYP2C9 inhib, CYP2C19 inh)
O=C(C(Cc1ccccc1)n1cccc1)N1CCN(Cc2ccccc2)CC1 (centres undefined)	CYP2C9 inhib 62
Fc1ccccc1NC(=S)NNc1ncc(C(F)(F)F)cc1Cl	Mac1 fbg inh 81, CYP2C9 inhib 87, CYP2C19 inh 55
CCOC(=O)Cc1csc(NC(=O)CCN2C(=O)c3ccccc3C2=O)n1	CYP2C9 inhib 76.0, CYP2C19 inh 69.0
COCCCNc1nc(-c2ccncc2)nc2ccccc12	CYP2C9 inhib 71, CYP2C19 inh 78
COc1ccc(S(=O)(=O)Nc2ccccc2OC)cc1NC(=O)c1cc2ccccc2oc1=O	none (no result: CYP2C9 activ, CYP2C19 act, CYP2C9 inhib, CYP2C19 inh)
C/C(N)=C(/C#N)C(=O)CSc1nnc(Nc2cccc(C)c2C)s1	CYP2C9 inhib 66.1, CYP2C19 inh 66.1
COc1ccccc1C(=O)NCC(c1cccnc1)N(C)C (centres undefined)	CYP2C9 inhib 50
O=C(c1cccs1)N1N=C(c2ccccc2)CC1c1ccccc1 (centres undefined)	CYP2C9 inhib 95, CYP2C19 inh 68
CC(CC(C)C(=O)N1CCOCCN(C(=O)C(C)CC(C)C(=O)O)CCOCC1)C(=O)O (centres undefined)	none
COc1ccc(C(=O)/C=C\N2CCOCC2)cc1	none
Cc1cccc(Cl)c1OCCCCn1ccnc1	CYP2C9 inhib 96, CYP2C19 inh 100
O=S(=O)(c1ccccc1F)N(Cc1ccco1)Cc1nnc(-c2ccccc2Br)o1	CYP2C9 inhib 68, CYP2C19 inh 50
CNC(=O)CC(C(=O)O)c1ccc(OC(C)C)cc1 (centres undefined)	none
COc1cc(NC(=O)CN2c3cccc4cccc(c34)S2(=O)=O)cc(OC)c1OC	none
CCC1(c2ccc(F)cc2)NC(=O)N(CC(=O)c2ccc[nH]2)C1=O (centres undefined)	none
CC(C)(C)c1ccc(C(=O)N/C(=C\c2cccs2)C(=O)NCc2ccco2)cc1	CYP2C9 inhib 56
CCC(=O)n1nc(-c2ccco2)nc1SCc1ccccc1	CYP2C9 inhib 64, CYP2C19 inh 78
CC1(C(=O)NC2CCCC2)CCC(=O)N1CCC1=CCCCC1 (centres undefined)	none
Cc1ccc(N=c2oc3cc(O)ccc3cc2C(N)=O)cc1	CYP2C9 inhib 66
O=C(C1CC1)N1CCN=C1SCc1cccc(C(F)(F)F)c1	CYP2C9 inhib 70, CYP2C19 inh 95
CC(CCc1ccccc1)NC(=O)C1CCN(C(=O)c2sccc2-n2cccc2)CC1 (centres undefined)	CYP2C9 inhib 77.5, CYP2C19 inh 72.0
CC1=CC(C)(C)N2C(=O)C3(SCC(=O)N3c3ccc(F)cc3)c3cc(C)cc1c32 (centres undefined)	CYP2C9 inhib 63
Cc1cc(C)n(C(=O)c2ccc(C)c(S(=O)(=O)N3CCCCC3)c2)n1	CYP2C9 inhib 91, CYP2C19 inh 91
CCOc1ccc2[nH]c(=O)c(CN(Cc3ccco3)Cc3nnnn3Cc3ccccc3)cc2c1	CYP2C9 inhib 50
CC1(C)Cc2c(sc(NC(=O)c3ccco3)c2C#N)C(C)(C)N1	none
CCOC(=O)C1=C(C)C(c2ccccc2)NC(=S)N1 (centres undefined)	CYP2C19 inh 63
Cc1ccc(NS(=O)(=O)c2ccc(OCC(=O)NCc3ccco3)cc2)cc1	CYP2C9 inhib 85, CYP2C19 inh 75
